Source: paper PMC3218832

Experiments:
Assay in all cases: protein binding microarray; high values mean tight binding
Settings in all cases: dsDNA, one strand shown
RELARELA (p65 homodimer) = RELARELA (p65 homodimer) (Homo sapiens, UniProt Q04206 1-307)
p50p50 homodimer = p50p50 homodimer (Homo sapiens, UniProt P19838 7-356)
p52p52 homodimer = target: T1, p52p52 homodimer (Homo sapiens, UniProt Q00653 4-332)
T1 sequence: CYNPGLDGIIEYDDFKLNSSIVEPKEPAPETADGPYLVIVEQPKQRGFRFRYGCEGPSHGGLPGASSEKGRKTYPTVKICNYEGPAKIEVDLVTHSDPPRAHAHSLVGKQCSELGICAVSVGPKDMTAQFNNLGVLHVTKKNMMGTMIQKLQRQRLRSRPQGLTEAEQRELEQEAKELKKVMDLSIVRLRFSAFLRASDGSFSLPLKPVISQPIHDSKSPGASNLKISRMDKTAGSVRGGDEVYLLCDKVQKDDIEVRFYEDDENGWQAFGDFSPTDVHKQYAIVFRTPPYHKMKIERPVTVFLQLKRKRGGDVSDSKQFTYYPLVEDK

[1] = target: RELA (p65) subunit of heterodimer;p50 subunit (Homo sapiens;Homo sapiens, UniProt Q04206;P19838 1-307;7-356)
Chain of RELA (p65) subunit of heterodimer;p50 subunit (Q04206 1-307, chain 1 of 2): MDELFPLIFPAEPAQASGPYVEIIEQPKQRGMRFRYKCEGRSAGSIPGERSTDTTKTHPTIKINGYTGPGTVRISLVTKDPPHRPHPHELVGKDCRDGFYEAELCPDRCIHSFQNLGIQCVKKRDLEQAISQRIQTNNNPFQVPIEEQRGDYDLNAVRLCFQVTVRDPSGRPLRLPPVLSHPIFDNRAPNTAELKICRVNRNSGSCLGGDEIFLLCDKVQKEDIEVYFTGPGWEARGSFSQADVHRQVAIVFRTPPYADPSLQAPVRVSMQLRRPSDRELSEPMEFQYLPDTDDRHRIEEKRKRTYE
Chain of RELA (p65) subunit of heterodimer;p50 subunit (P19838 7-356, chain 2 of 2): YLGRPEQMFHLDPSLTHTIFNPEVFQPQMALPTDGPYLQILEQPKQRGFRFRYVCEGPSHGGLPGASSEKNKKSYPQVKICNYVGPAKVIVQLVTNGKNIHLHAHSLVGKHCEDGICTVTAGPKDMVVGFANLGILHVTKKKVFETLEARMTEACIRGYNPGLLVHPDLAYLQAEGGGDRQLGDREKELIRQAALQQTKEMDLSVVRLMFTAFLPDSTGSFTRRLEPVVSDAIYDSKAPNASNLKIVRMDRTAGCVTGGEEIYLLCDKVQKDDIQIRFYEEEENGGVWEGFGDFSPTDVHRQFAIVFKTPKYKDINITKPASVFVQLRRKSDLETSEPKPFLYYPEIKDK

[2] = target: RELA (p65) subunit of heterodimer;p52 subunit (Homo sapiens;Homo sapiens, UniProt Q04206;Q00653 1-307;4-332)
RELB subunit;p50 subunit = RELB subunit;p50 subunit (Homo sapiens;Homo sapiens, UniProt Q01201;P19838 120-401;7-356)
RELB subunit;p52 subunit = target: T2, RELB subunit;p52 subunit (Homo sapiens;Homo sapiens, UniProt Q01201;Q00653 120-401;4-332)
T2 sequence 1: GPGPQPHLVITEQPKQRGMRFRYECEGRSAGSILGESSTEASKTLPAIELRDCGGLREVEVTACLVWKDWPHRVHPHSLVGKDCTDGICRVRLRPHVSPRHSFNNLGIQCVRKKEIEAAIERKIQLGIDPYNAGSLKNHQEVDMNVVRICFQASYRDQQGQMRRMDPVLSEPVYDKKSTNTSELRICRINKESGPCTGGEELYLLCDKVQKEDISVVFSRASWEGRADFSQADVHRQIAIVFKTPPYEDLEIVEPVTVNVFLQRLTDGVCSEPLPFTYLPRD
T2 sequence 2: T1 sequence

[3] = target: C-Rel subunit;p50 subunit (Homo sapiens;Homo sapiens, UniProt Q04864;P19838 1-285;7-356)
[4] = target: T3, C-Rel subunit;p52 subunit (Homo sapiens;Homo sapiens, UniProt Q04864;Q00653 1-285;4-332)
T3 sequence 1: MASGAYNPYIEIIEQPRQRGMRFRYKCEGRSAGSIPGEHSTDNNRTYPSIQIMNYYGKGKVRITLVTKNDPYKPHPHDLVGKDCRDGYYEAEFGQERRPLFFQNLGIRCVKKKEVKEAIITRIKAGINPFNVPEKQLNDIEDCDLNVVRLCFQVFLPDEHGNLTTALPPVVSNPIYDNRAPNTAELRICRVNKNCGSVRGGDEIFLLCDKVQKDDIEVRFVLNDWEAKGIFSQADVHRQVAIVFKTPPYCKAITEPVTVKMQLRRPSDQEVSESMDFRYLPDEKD
T3 sequence 2: T1 sequence

Chain of RELARELA (p65 homodimer) (Q04206 1-307): as the sequence (Q04206 1-307, chain 1 of 2) above
Chain of p50p50 homodimer (P19838 7-356): as the sequence (P19838 7-356, chain 2 of 2) above

Row | Sequence | binding signal (RELARELA (p65 homodimer)) | binding signal (p50p50 homodimer) | binding signal (p52p52 homodimer) | binding signal [1] | binding signal [2] | binding signal (RELB subunit;p50 subunit) | binding signal (RELB subunit;p52 subunit) | binding signal [3] | binding signal [4]
1 | CAGTACCCCCC | -0.045 z-score | 1.15 z-score | 0.733 z-score | 0.954 z-score | 0.96 z-score | 0.927 z-score | 1.16 z-score | 0.886 z-score | 0.823 z-score
2 | CGGAAATTCCC | 4.22 z-score | 1.06 z-score | 2.53 z-score | 2.23 z-score | 2.39 z-score | 1.19 z-score | 2.04 z-score | 2.28 z-score | 2.88 z-score
3 | CGGTAGTCCCC | 0.678 z-score | 1.22 z-score | 1.51 z-score | 1.43 z-score | 1.31 z-score | 1.05 z-score | 1.33 z-score | 1.12 z-score | 1.42 z-score
4 | CAGTTTGCCCC | 1.6 z-score | 0.492 z-score | 0.189 z-score | 1.17 z-score | 0.571 z-score | 0.532 z-score | 0.563 z-score | 1.5 z-score | 0.899 z-score
5 | AGAGACCTCCC | -0.639 z-score | -0.985 z-score | -0.531 z-score | -0.592 z-score | -0.789 z-score | -0.533 z-score | -0.671 z-score | -0.845 z-score | -0.997 z-score
6 | GGATAGACCCC | -0.296 z-score | -0.324 z-score | -0.227 z-score | -0.111 z-score | -0.128 z-score | -0.398 z-score | 0.071 z-score | -0.41 z-score | -0.251 z-score
7 | CGATTAGTCCT | -0.163 z-score | -1.16 z-score | -0.532 z-score | -0.961 z-score | -0.861 z-score | -1.12 z-score | -0.766 z-score | -1.1 z-score | -0.684 z-score
8 | CGGAATCCCCT | 2.17 z-score | 1.6 z-score | 2.39 z-score | 2.3 z-score | 2.13 z-score | 2.43 z-score | 2.22 z-score | 1.83 z-score | 2.31 z-score
9 | CAAAATATCCC | 0.764 z-score | 0.4 z-score | 0.253 z-score | 0.376 z-score | 0.346 z-score | 0.128 z-score | 0.342 z-score | 0.0335 z-score | 0.411 z-score
10 | GGAGGGATCCT | -0.405 z-score | -1.1 z-score | -0.254 z-score | -0.619 z-score | -0.58 z-score | -0.707 z-score | -0.517 z-score | -1.01 z-score | -0.454 z-score
11 | AGATATTCCCC | 1.8 z-score | 1.31 z-score | 2.2 z-score | 2.03 z-score | 1.99 z-score | 1.8 z-score | 1.96 z-score | 1.64 z-score | 1.71 z-score
12 | AAGTAGTCCCC | 0.275 z-score | 1.21 z-score | 1 z-score | 1.09 z-score | 1.01 z-score | 1.36 z-score | 1.04 z-score | 1.07 z-score | 0.58 z-score
13 | GAGGTCCCCCT | 0.588 z-score | 1.14 z-score | 0.954 z-score | 1.63 z-score | 1.22 z-score | 1.56 z-score | 1.97 z-score | 1.28 z-score | 1.05 z-score
14 | GGAGTAATCCC | 0.396 z-score | -0.279 z-score | 0.000216 z-score | -0.0898 z-score | -0.103 z-score | -0.277 z-score | -0.368 z-score | 0.0858 z-score | 0.0188 z-score
15 | CAAAAACCCCT | 1.05 z-score | 1.47 z-score | 2.66 z-score | 1.84 z-score | 2.09 z-score | 2.09 z-score | 2.18 z-score | 1.37 z-score | 2.28 z-score
16 | AGGTGCGTCCT | -0.881 z-score | -0.757 z-score | -0.281 z-score | -0.82 z-score | -0.633 z-score | -0.695 z-score | -0.608 z-score | -1.1 z-score | -0.46 z-score
17 | CGGTTCCCCCC | 0.357 z-score | 1.52 z-score | 1.57 z-score | 2.24 z-score | 1.89 z-score | 2.3 z-score | 2.23 z-score | 1.85 z-score | 1.73 z-score
18 | AAAGTCTCCCC | 0.367 z-score | 0.818 z-score | 0.559 z-score | 0.733 z-score | 0.654 z-score | 0.78 z-score | 0.879 z-score | 0.882 z-score | 0.388 z-score
19 | GAAGGGCTCCC | -1.08 z-score | -1.07 z-score | -0.651 z-score | -0.8 z-score | -0.916 z-score | -0.771 z-score | -0.771 z-score | -1.05 z-score | -0.778 z-score
20 | GGAATATCCCT | 2.04 z-score | 0.687 z-score | 1.23 z-score | 1.41 z-score | 1.36 z-score | 0.471 z-score | 1.04 z-score | 0.979 z-score | 1.6 z-score
21 | AAAGTTCTCCT | 0.015 z-score | -1.02 z-score | -0.659 z-score | -0.601 z-score | -0.834 z-score | -0.944 z-score | -0.822 z-score | -0.841 z-score | -0.771 z-score
22 | AAGGAGCTCCC | -0.693 z-score | -0.999 z-score | -0.562 z-score | -0.64 z-score | -0.893 z-score | -0.741 z-score | -0.874 z-score | -0.927 z-score | -0.843 z-score
23 | CGATTGACCCC | -0.827 z-score | -0.753 z-score | -0.367 z-score | -0.579 z-score | -0.288 z-score | -0.398 z-score | -0.411 z-score | -0.541 z-score | -0.184 z-score
24 | GAAATCCTCCT | -0.0844 z-score | -0.961 z-score | -0.613 z-score | -0.658 z-score | -0.961 z-score | -0.979 z-score | -0.866 z-score | -0.982 z-score | -0.715 z-score
25 | AAAAGGGCCCT | -0.729 z-score | -0.423 z-score | -0.373 z-score | -0.762 z-score | -0.52 z-score | -0.464 z-score | -0.386 z-score | -1.07 z-score | -0.406 z-score
26 | CAGATCGTCCT | -0.0967 z-score | -1.22 z-score | -0.471 z-score | -1 z-score | -0.796 z-score | -0.842 z-score | -0.777 z-score | -1.17 z-score | -0.663 z-score
27 | GAATAACTCCT | -0.147 z-score | -1.37 z-score | -0.713 z-score | -0.733 z-score | -0.946 z-score | -0.919 z-score | -0.853 z-score | -0.82 z-score | -0.791 z-score
28 | AGAATGTTCCT | 0.037 z-score | -1.47 z-score | -0.491 z-score | -0.64 z-score | -0.735 z-score | -0.963 z-score | -0.948 z-score | -1.17 z-score | -0.63 z-score
29 | GGGTAGTTCCT | 0.746 z-score | 0.495 z-score | 0.541 z-score | 0.394 z-score | 0.345 z-score | -0.0983 z-score | 0.0547 z-score | 0.249 z-score | 0.583 z-score
30 | AAGAATTTCCT | 1.63 z-score | -0.591 z-score | -0.35 z-score | -0.206 z-score | -0.329 z-score | -0.672 z-score | -0.375 z-score | 0.0204 z-score | -0.227 z-score
